Results published in PubChem BioAssay AID1508608 (The Scripps Research Institute Molecular Screening Center, 2020).
In all, about 2,300 compounds went through this assay and about 20 (0.9%) were called active.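 How the source made its calls: active means mean activation across replicates above 26.72%, the hit cutoff set for this confirmation screen; inactive means the rest.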 The list comes from a sample in which actives are over-represented; it also holds similar structures and randomly drawn compounds.

Molecular target: G-protein coupled receptor 151 (Homo sapiens) (UniProt Q8TDV0)
Experiment: GPR151 agonism via beta-arrestin recruitment – cell-based, PathHunter beta-arrestin, luminescence, set 2, confirmation (AID 1508608);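 further: 0% = plate median of compound wells and 100% = EA reagent high control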
Settings: GPR151 PathHunter beta-arrestin cells, 90 min, at 11.2 µM, active compounds read high, 100% = signal from added EA reagent

Sequence of G-protein coupled receptor 151 (Homo sapiens) (Q8TDV0 whole entry, looked up): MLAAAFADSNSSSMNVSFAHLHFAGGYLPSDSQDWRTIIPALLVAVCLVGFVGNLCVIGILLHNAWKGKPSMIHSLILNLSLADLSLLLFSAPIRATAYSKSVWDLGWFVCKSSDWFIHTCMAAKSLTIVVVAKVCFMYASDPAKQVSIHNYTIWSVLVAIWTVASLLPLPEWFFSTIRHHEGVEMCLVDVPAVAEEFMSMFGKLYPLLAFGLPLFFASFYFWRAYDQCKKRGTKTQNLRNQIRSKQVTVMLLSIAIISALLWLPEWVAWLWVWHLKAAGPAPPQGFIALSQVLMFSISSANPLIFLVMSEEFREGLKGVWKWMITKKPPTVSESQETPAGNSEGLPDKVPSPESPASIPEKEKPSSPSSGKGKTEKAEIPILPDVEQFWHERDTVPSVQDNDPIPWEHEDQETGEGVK

Row | Structure (SMILES) | activation
1 | Clc1ccc(-n2ncc3c(NCc4ccco4)ncnc32)cc1 | 3.54% (inactive)
2 | Cc1ccc(Cl)cc1Nc1cc(N2CCOCC2)c2nonc2c1[N+](=O)[O-] | 3.43% (inactive)
3 | CCCOC(=O)CSC1=C(C#N)C(c2ccco2)C(C(=O)Nc2ccc(Cl)cc2)=C(C)N1 (configuration not stated) | -4.25% (inactive)
4 | COc1ccc(-c2nc(Nc3ccccc3F)c3ccccc3n2)cc1OC | 8.64% (inactive)
5 | CC(=O)NCC(=O)N1CCC(c2nc(-c3ccncc3)ncc2-c2cccc(C)c2)CC1 | 0.35% (inactive)
6 | CC(C)C[C@H]1NC(=O)[C@H]2CN(C(=O)c3cccc(Cl)c3)CCN2C1=O | -3.06% (inactive)
7 | COc1cc(/C=C/c2[nH]c(=O)[nH]c(=O)c2[N+](=O)[O-])ccc1OC(C)C | -3.99% (inactive)
8 | CC1CC(C)CN(C(=O)c2ccc(NCc3cccs3)c(S(=O)(=O)Nc3cc(F)ccc3F)c2)C1 (configuration not stated) | 3.31% (inactive)
9 | COc1ccccc1C(=O)NC(C)C(c1cccs1)N1CCOCC1 (configuration not stated) | -5.85% (inactive)
10 | O=C(O)CNC(=O)/C=C/c1ccccc1Cl | -5.28% (inactive)
11 | O=C(CCC(=O)Nc1ccc(F)cc1)N/N=C/c1cccc([N+](=O)[O-])c1 | 4.76% (inactive)
12 | COc1ccc(CCNc2cc(C)nc(Nc3ccc(-n4ccnc4)cc3)n2)cc1 | 41.2% (active)
13 | CCOc1ccc(/C=N/NC(=O)c2ccccc2OC(C)C)cc1O | -4.49% (inactive)
14 | O=C(Cn1c(=O)n(Cc2ccccc2Cl)c(=O)c2cccnc21)Nc1ccc(F)cc1 | -1.3% (inactive)
15 | Cc1ccc(-c2[nH]c(=S)[nH]c(=O)c2C#N)cc1 | -2.95% (inactive)
16 | COc1ccc(/C=N/NC(=O)COc2c(OC)cc([N+](=O)[O-])cc2[N+](=O)[O-])c(O)c1 | -9.14% (inactive)
17 | CC(=O)c1ccc(N2C(=O)c3ccc(Oc4ccc([N+](=O)[O-])cc4[N+](=O)[O-])cc3C2=O)cc1 | -8.73% (inactive)
18 | O=C(Nc1ncc(C(O)(C(F)(F)F)C(F)(F)F)s1)c1ccccc1Cl | -4.3% (inactive)
19 | CCOc1ccc(NC(=O)/C(C#N)=C/c2c[nH]c3ccccc23)cc1 | 1.37% (inactive)
20 | COc1ccc(CCNc2ccnc(Nc3ccc(-n4ccnc4)cc3)n2)cc1 | 38.8% (active)
21 | S=c1[nH]nc(OCc2ccc(Cl)cc2Cl)n1-c1ccccc1 | -1.15% (inactive)
22 | Clc1nc(NCc2ccccc2)c2ncn(-c3ccccc3)c2n1 | -0.22% (inactive)
23 | COc1ccc(/C=C\C23N(Cc4ccccc4)C(=O)CN2c2ccccc2C3(C)C)cc1 (configuration not stated) | -0.33% (inactive)
24 | COC(=O)Cn1c(CN2CCOCC2)nc2c1c(=O)n(C)c(=O)n2C | -2.55% (inactive)

Row | Structure (SMILES) | activation
25 | CC(C)CC(NC(=O)C(C)NC(=O)CNC(=O)C(NC=O)C(C)C)C(=O)NC(C)C(=O)NC(C(=O)NC(C(=O)NC(C(=O)NC(Cc1c[nH]c2ccccc12)C(=O)NC(CC(C)C)C(=O)NC(Cc1c[nH]c2ccccc12)C(=O)NC(CC(C)C)C(=O)NC(Cc1c[nH]c2ccccc12)C(=O)NC(CC(C)C)C(=O)NC(Cc1c[nH]c2ccccc12)C(=O)NCCO)C(C)C)C(C)C)C(C)C (configuration not stated) | 101% (active)
26 | O=C(NCCc1ccccc1)c1cc(S(=O)(=O)N2CCOCC2)ccc1F | -1.01% (inactive)
27 | COc1ccc(-n2nc3c(c2NC(=O)c2c(F)cccc2F)CS(=O)(=O)C3)cc1 | -1.16% (inactive)
28 | COc1ccc(NC(=O)c2cc3c(CO)cnc(C)c3oc2=N)cc1Cl | -0.43% (inactive)
29 | O=C1NC(=O)C(=Cc2ccc(-c3ccc(O)c([N+](=O)[O-])c3)o2)C(=O)N1 | -2.55% (inactive)
30 | O/N=C(\C=N\O)C12CC3CC(CC(C3)C1)C2 | -1.69% (inactive)
31 | Cc1ccc(NC(=O)/C(=C\c2ccco2)NC(=O)c2cccc(C)c2)cc1 | 0.99% (inactive)
32 | CCCCc1ccc(C(=O)N/C(=C\c2ccc(C)cc2)C(=O)Nc2ccc([N+](=O)[O-])cc2)cc1 | -6.88% (inactive)
33 | CN1CCN(c2cc(-c3cn[nH]c3)ccc2NC(=O)Cc2cccc(Cl)c2)CC1 | 35.5% (active)
34 | O=c1ccc(=O)n(CN(c2ccccc2)c2ccccc2)[nH]1 | 4.24% (inactive)
35 | CC(=O)c1cccc(NC(=O)Oc2ccccc2)c1 | 2.16% (inactive)
36 | O=C(Nc1nc(-c2ccc(I)cc2)cs1)c1ccc(Cl)s1 | 4.72% (inactive)
37 | CCOC(=O)c1cnc2c(OC)cccc2c1NC1CCCCCC1 | 18.4% (inactive)
38 | O=C(CSc1nc(-c2ccccc2)cn1-c1ccccc1)Nc1ccccc1Cl | 6.36% (inactive)
39 | CCCOC1CCCN(Cc2c(C(=O)N(C)CCc3ccccc3)nc3sccn23)C1 (configuration not stated) | 6.38% (inactive)
40 | Cc1ccc(-c2cc(=O)c3cc(Cl)ccc3o2)cc1 | -6.67% (inactive)
41 | CNc1nc2c(-c3ccc(Cl)cc3)nnn2c2ccccc12 | 16.9% (inactive)
42 | CCC(C)NC(=O)c1cc(=O)[nH]c2ccc(Br)cc12 (configuration not stated) | 88.5% (active)
43 | O=C(Nc1cc(C(F)(F)F)ccc1Cl)c1ccc(C(=O)C(=O)c2ccccc2)cc1 | -1.66% (inactive)
44 | Cc1ccc(-c2nc3ncccn3c2NC2CCCCC2)o1 | -5.26% (inactive)
45 | CCOC(=O)C1=NN=C2C(=O)N(c3ccccc3)C(=O)C12 (configuration not stated) | 0.79% (inactive)
46 | CCN(CC)C(=O)CN(c1ccccc1)S(=O)(=O)c1ccc(C)cc1 | 4.39% (inactive)
47 | COc1ccccc1OCC(=O)n1nc(C)cc1C | -1.85% (inactive)
48 | CC(C)[C@@H]1NC(=O)[C@@H]2C[C@H](NCc3cn(C)nc3-c3ccccc3)CN2C1=O | -1.25% (inactive)

Row | Structure (SMILES) | activation
49 | CN1CCN(C(=O)c2cc3c(=O)[nH]c4ccccc4c3s2)CC1 | -2.02% (inactive)
50 | CCCn1c(=O)c2c(nc3n2CC(C)CN3c2cccc(Cl)c2)n(C)c1=O (configuration not stated) | 3.55% (inactive)
51 | C#CCOc1c(Br)cc(C=O)cc1OC | -0.43% (inactive)
52 | COc1cc(Nc2ccnc(Nc3ccc(N4CCOCC4)cc3)n2)cc(OC)c1OC | 4.44% (inactive)
53 | CCN(CC)S(=O)(=O)c1ccc(C(=O)Nc2nc3ccc([N+](=O)[O-])cc3s2)cc1 | 2.56% (inactive)
54 | O=C(c1ccccc1)c1cc2cc(Cl)ccc2oc1=O | 1.99% (inactive)
55 | CCC(=O)N1CCc2cc(S(=O)(=O)Nc3cccc(C)c3)ccc21 | -1.7% (inactive)
56 | COc1ccc(/C=c2\sc3ncnn3c2=O)c(OC)c1 | 1.55% (inactive)
57 | CC(C)C[C@@H]1NC(=O)[C@H]2CN(Cc3cn(C)nc3-c3ccccc3)CCN2C1=O | 3.84% (inactive)
58 | N/C(=N\c1nc(=O)c2ccccc2s1)NC(=O)c1cccc(Br)c1 | 0.6% (inactive)
59 | COc1ccc(C(=O)NC(C)c2csc(C)n2)cc1OC1CCN(C(C)=O)CC1 (configuration not stated) | 1.6% (inactive)
60 | COc1ccccc1C1SC(NC(C)=O)=NN1C(C)=O (configuration not stated) | 4.02% (inactive)
61 | Cn1c(=O)oc2cc(S(=O)(=O)N3CCCC(C(=O)N4CCOCC4)C3)ccc21 (configuration not stated) | 11.4% (inactive)
62 | CC(=O)n1nc(-c2ccco2)nc1SCc1ccccc1 | 2.59% (inactive)
63 | COc1cc(C2=N/C(=C\c3cccc(F)c3)C(=O)O2)cc(OC)c1OC | 0.44% (inactive)
64 | CCC(C)NC(=O)C1CCN(S(=O)(=O)N2CCOCC2)CC1 (configuration not stated) | 7.37% (inactive)
65 | COCCCNC(=O)c1csc2c1CCCC2 | -6.29% (inactive)
66 | CC(=O)C1C(c2cccc([N+](=O)[O-])c2)c2c(n[nH]c2C)CC1(C)O (configuration not stated) | 0.19% (inactive)
67 | CCCc1cc(=O)n2[nH]c(NCc3cccc(OC)c3)nc2n1 | -0.18% (inactive)
68 | Cc1cccc(C2c3[nH]c4ccccc4c3CCN2C(=O)CCN2CCCCO2)n1 (configuration not stated) | 2.25% (inactive)
69 | CC(C)c1ccc(Cn2ccc3c4c(N)nc(NC5CC5)nc4ccc32)cc1 | 104% (active)
70 | CC(=O)NN1C(=O)c2ccc(Oc3ccc4c(c3)C(=O)N(NC(C)=O)C4=O)cc2C1=O | 1.35% (inactive)
71 | Cc1cc(Nc2ccc3c(c2)OCO3)nc(Nc2ccc(N3CCOCC3)cc2)n1 | 12.3% (inactive)
72 | CSc1ncc(Cl)c(C(=O)Nc2nc3ccc(S(C)(=O)=O)cc3s2)n1 | -3.08% (inactive)
